± gives the standard deviation of the averaged measurements. Over roughly 25,000 sequences, “ln(normalized median fluorescence intensity)” has its median near 8.9; the highest 2% begin near 10. What follows is part of a selection rich in the highest values, with near analogues and random picks from the rest.

The subject of the assay is PfAP2-LT AP2 domain (GST-tagged). Description: gcPBM binding intensity (ln(normalized median fluorescence intensity)); higher = stronger DNA binding. In outline:
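Binding intensity values are the highest Masliner-normalised natural-log median intensity among replicate spots of either probe orientation. The binding step lasted 1 h in 1× PBS with 1% milk, 0.2 mg/ml BSA, 0.5% salmon testes DNA and 0.03% Triton X-100, using GST-tagged P. falciparum DNA-binding domains expressed in E. coli on an Agilent 4 × 180k array of primer-extended double-stranded 36-bp intergenic genomic probes plus negative controls. Alexa488 anti-GST antibody and a 488 nm scan detected bound protein.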
Regarding “AAAAAAAAAAAAAAAACACACATACACCCAGACACA [CACACA_site5807]”, the “gcPBM binding intensity (ln)” value stood at 9.71 ± 0.18.
On to “CAACATATGCATATGTGTACATATTTTATTTTCAAC [XGTACX_site2237]”, for which the “gcPBM binding intensity (ln)” value came to 8.82 ± 0.42.
“AAAACAATATACTGTAGTACTGATGATATATATATA [XGTACX_site7798]”: the “gcPBM binding intensity (ln)” value turned out to be 9.01 ± 0.38.
The result for TATGTTTTTACGTGTGTGCACTTTGTAGAGATAAGT reads 9.06 ± 0.38.
As for “TATAATATAAGGATCACACACAAACACCCATATATA [CACACA_site4468]”, the figure is 9.56 ± 0.18; as for “CATCCGTTGATATATGCATGCATATTGTTATTACCA [TGCATGCA_site868]”, 9.11 ± 0.36.
As for “ATCATAATTTATTATACACACAATACGTGACCTATT [CACACA_site6977]”, the figure is 9.24 ± 0.47.
As to “ATATATAATATTTTTATTTTTATTTTTTTTTTATGA [TGCATGCA_negctrl_site577]”, the “gcPBM binding intensity (ln)” value is 8.34 ± 0.49.
As for “ATATTATAGTTATGAACATGCAAACATTACGAAATA [TGCATGCA_site54]”, the “gcPBM binding intensity (ln)” value is 8.76 ± 0.5.
For the sequence ATGTAGATAAAACGTGTGCACATGTTTTTTGTTATT, the “gcPBM binding intensity (ln)” value stood at 10.3 ± 0.2.
As for AATACACACCTGTGGGTGCTTATAATAAGCCACAAA, the figure is 8.95 ± 0.45.
The result for “AAAATAAATAAATAAATAAATATATATATATATATA [XGTACX_negctrl_site345]” reads 9.16 ± 0.3.
The result for “ATTATGTGCCAATACACACACACATCTATATTTATA [CACACA_site6359]” reads 9.67 ± 0.18.
For “AATAAATATATATACACACCCATATATATATATATA [CACACA_site2595]”, the “gcPBM binding intensity (ln)” value was found to be 9.73 ± 0.014.
As for “TTAAATAGCTGTAATTGTACAAATAAATACATAAAT [XGTACX_site3097]”, the figure is 8.82 ± 0.38.
As for “ATTCATACATGCACACGTACATATTTAAATATAAAA [XGTACX_site8388]”, the figure is 9.04 ± 0.36; as for “TACTGATCTTTCTAGGTGCGCTGCTACCATTATCGT [GTGCAC_site9538]”, 8.99 ± 0.49.
As for “GACAAAAAATTAAAATAAAATAATAATATAATAAAA [GTGCAC_negctrl_site234]”, the figure is 8.55 ± 0.67; as for “TACACAAATATATATATATATATATATATATATATA [XGTACX_negctrl_site305]”, 10 ± 0.5.
In the case of “ACCATACATACATACACACACACACGCATATTTATA [CACACA_site7386]”, the “gcPBM binding intensity (ln)” value is 10.1 ± 0.29.
Turning to “AAATAAAAAAAAAAAAAAAATAACTTAAATGGGATA [TGCATGCA_negctrl_site595]”, the “gcPBM binding intensity (ln)” value was found to be 8.33 ± 0.58.
Consider “TATTAATTATATTTATGTACATAATCATATTATTAT [XGTACX_site7938]”, for which the “gcPBM binding intensity (ln)” value turned out to be 8.94 ± 0.44.
For “AATTAAATGATTTATACATGCATATAAATATAAATA [TGCATGCA_site579]”, the “gcPBM binding intensity (ln)” value was found to be 8.71 ± 0.43.
As for “AAAAAAAAAAAAAAAACACACAATTGAATTATTAAG [CACACA_site2864]”, the figure is 8.7 ± 0.61; as for “TTTTTTTTTTTAAGGTGTACAATAAAAATTTATGCA [XGTACX_site8860]”, 8.23 ± 0.35.
As for “GGACAACAAACAAACACACACAAAAAAAAAATAAAA [CACACA_site3791]”, the figure is 9.6 ± 0.71; as for “ACCCTATATGTAACTACACACCGCATATTGTTTACT [CACACA_site3071]”, 9.46 ± 0.42; as for “AAGATAATTACGCACACACACACACGCCCACAACTA [CACACA_site7255]”, 10.4 ± 0.12.
As to “AATAATAGAAGCACCCACCCACCACCACCCACACAT [CACACA_negctrl_site1033]”, the “gcPBM binding intensity (ln)” value came out at 10.46 ± 0.028.
On to “CATACATACAAACACACACACACACCCATATATATA [CACACA_site2918]”, for which the “gcPBM binding intensity (ln)” value amounted to 10.1 ± 0.31.
For “ATTCTACACGCACATACACACATATAAATATAAATA [CACACA_site7582]”, the “gcPBM binding intensity (ln)” value was 9.24 ± 0.35.
As for “TGGTTACTGTCATTAGTTATTTCTTGTTGACAATTA [CACACA_negctrl_site416]”, the figure is 8.79 ± 0.41; as for “CATATACTCGGACACACACACACACCGACAAAAAAA [CACACA_site4433]”, 10.1 ± 0.41.
For “TCATAGTATAAACACACACACACACCCATATATATA [CACACA_site8512]”, the “gcPBM binding intensity (ln)” value came out at 10.1 ± 0.31.
In the case of “AAAAGATAATTATGCACACACACACCCCCACCCAAC [CACACA_site2570]”, the “gcPBM binding intensity (ln)” value turned out to be 10.38 ± 0.064.
The result for “TTCGTCTTTTTTCTCACACACCCTTTTTATTAAAAG [CACACA_site7225]” reads 9.05 ± 0.6; that for “TAGAATAATCCTTACACACACACACCCACGAATAAA [CACACA_site483]”, 10.1 ± 0.2.
“AAAAAAAAAAAACATACACACATACATACCTATATA [CACACA_site6575]”: the “gcPBM binding intensity (ln)” value is 9.33 ± 0.3.
Regarding “AAAAAATTCATATATACACACACGCACATATATATA [CACACA_site4226]”, the “gcPBM binding intensity (ln)” value amounted to 9.53 ± 0.13.
Consider “ATGCAAACTAAAAGACGTACAGAAAAGTATCATACT [XGTACX_site8766]”, for which the “gcPBM binding intensity (ln)” value came to 9.02 ± 0.42.
With ATGATATGCAATTTAGTGCATAACAAAATTGGTATA, the “gcPBM binding intensity (ln)” value came out at 8.79 ± 0.5.
In the case of “TAAAAAATATTATATACACACAGTATAAAAAAAAAT [CACACA_site4012]”, the “gcPBM binding intensity (ln)” value is 8.95 ± 0.49.
The result for “TTAAATAAGTAATTATGTACATATAATATTCTTTAT [XGTACX_site5280]” reads 8.6 ± 0.42.
The result for “ATATTTTTATTTAAACGTACATACACGTTGAAAAGA [XGTACX_site4567]” reads 8.43 ± 0.4; that for “TAAACAAATAAATAAACACACAATATATGTATATAT [CACACA_site3803]”, 9.05 ± 0.38.
Turning to “CATAATAGTTATAAAATACACACCAGGCATGATAAA [CACACA_site329]”, the “gcPBM binding intensity (ln)” value was 9 ± 0.4.
The result for “AACACGCACAGACACACACACAAAAATGATTAAAAA [CACACA_site7195]” reads 9.71 ± 0.61.
The result for “TCCTGTTGAGAATGGCGTACATATAAATATTATATA [XGTACX_site1841]” reads 8.55 ± 0.42.
As for “TATACTTTATATATTTTGTATATATATTTTTTTTAT [TGCATGCA_negctrl_site530]”, the figure is 8.8 ± 0.48.
As for “ATTATATTAATATATATATATATATATATAATAATA [CACACA_negctrl_site437]”, the “gcPBM binding intensity (ln)” value worked out at 8.69 ± 0.3.
Turning to “TTTTATGCTCAATTATTAAGAAATACTTTTTCTTCC [XGTACX_negctrl_site208]”, the “gcPBM binding intensity (ln)” value was 8.45 ± 0.68.
As for “CAAAAAATTCAACACACACACACACCGATAAATAAA [CACACA_site8330]”, the figure is 10.11 ± 0.071.
In the case of “TATACAGATAAATACACACACATATATATATATATA [CACACA_site4178]”, the “gcPBM binding intensity (ln)” value came to 10.2 ± 0.33.
The result for “AAAAAAAAAAAAAACACACACACACCCAAATACATA [CACACA_site708]” reads 9.99 ± 0.24.
The result for “TATCTCATAGTATACACACACACACCCACCCATATA [CACACA_site1739]” reads 10.1 ± 0.11; that for “GTTACACCAACAAACACACACACACCGACACCCAAA [CACACA_site5361]”, 10.1 ± 0.17.
As for “TTATCATTATATAGTTGTACATATTTATTTATAAAA [XGTACX_site2310]”, the figure is 8.45 ± 0.44.
